We go through 9 compounds from PubChem BioAssay.

The structures appear in SMILES notation.

A short description of this assay: probe aNog binding to arrayed compounds – biochemical, biotinylated probe, 635/667 nm fluorescence, primary screen (AID 1115).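 Note: probe is biotinylated aNog protein used at 0.15 µg/mL for 1 h at 4 C; z-score combines 667 nm fluorescence of each spot with its signal to noise.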 The conditions noted are these: small-molecule microarray, higher = more signal.
`COC(=O)[C@@]1(Cc2ccccc2)[C@H]2c3cc(C(=O)N4CCCC4)[nH]c3C[C@H]2CN1C(=O)c1ccccc1` displayed a composite z-score of 1.1.
The figure for `O=C(O)[C@H](Cc1ccccc1)n1cc(-c2ccccn2)nn1` is -0.0827; for `O=C1O[C@@H](c2ccccc2)[C@@H](c2ccccc2)N2[C@@H](c3ccccc3OCCO)[C@]3(C(=O)Nc4ccc(C#CCCO)cc43)[C@@H](C(=O)N3CCN(c4ncccn4)CC3)[C@H]12` it is -0.332.
As for `COc1ccc([Si](C)(C)[C@@H]2[C@@H](CCO)O[C@]3(C(=O)N(Cc4cccc(N5C(=O)c6ccccc6Oc6ccccc65)c4)c4ccccc43)[C@H]2C)cc1`, the figure is -0.0641; as for `CN(C)CCCN1C(=O)[C@@]2(c3ccc([N+](=O)[O-])cc3)CC(=O)N(CC34CC5CC(CC(C5)C3)C4)[C@@H]2c2ccc(CO)cc21`, -0.302; as for `C[C@]12C(=O)N(CCCCCCO)[C@@H]3C(=O)N(c4ccc(Cl)cc4)CC=CC31O[C@@H]1/C=C\CCCOC(=O)C12` (some centres undefined), 0.782.
`CC1CC/C=C\[C@H]2OC34C=CCN(c5ccc6ccccc6c5)C(=O)[C@H]3N(C(CO)C(C)C)C(=O)[C@@H]4C2C(=O)O1` (some centres undefined) gave a composite z-score of -0.267.
Regarding `O=C1O[C@@H](c2ccccc2)[C@@H](c2ccccc2)N2[C@@H](c3ccc(O)cc3)[C@]3(C(=O)Nc4ccc(C#CC5=CCCCC5)cc43)[C@@H](C(=O)N3CCN(c4ncccn4)CC3)[C@H]12`, the composite z-score was -0.14.
As for `C[C@H]1ON(c2ccc(C(=O)OC(C)(C)C)cc2)[C@@H](c2ccc(O)cc2)[C@@H]1C(=O)N1C(=O)OC[C@@H]1c1ccccc1`, the figure is -0.383.
